Assay [1] is described as follows: AP1 Signaling Pathway (AID 357; active = well fitted curve in either direction with a large enough effect, not every such curve was filed as active; also: % is scaled to controls: 0 for no effect and ±100 for the full control effect). As to conditions: ME-180 AP-1-bla reporter, EGF-induced, beta-lactamase ratio, 5 h; at 7.69 µM (top of the series) unless noted. The essentials: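 Read-out was the 460nm/530nm emission ratio (excitation 405nm) after CCF4 loading for 2.5 hours at room temperature. Cells carried an AP-1-driven beta-lactamase reporter, were stimulated with EC50 EGF plus compound for 5 hours, and AC50 values came from titrations.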

Assay [2] is described as follows: NFAT Signaling Pathway (AID 444; active = well fitted curve in either direction with a large enough effect, not every such curve was filed as active;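 also: carbachol stimulus at about its EC50 of 1 µM final; % is scaled to controls: 0 for no effect and ±100 for the full control effect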). As to conditions: Jurkat NFAT-bla M1, carbachol, beta-lactamase ratio, 5 h; at 7.69 µM (top of the series) unless noted. The method, boiled down: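 Jurkat cells carrying an NFAT-driven β-lactamase reporter and co-transfected muscarinic M1 receptor were treated with compound plus carbachol (1 uM final, an EC50 level) for 5 h at 37 °C. CCF4 loading followed for 1 h at RT; 460/530 nm ratio gave %activity.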

A short description of assay [3]: Stat Signaling Pathway (AID 446; active = well fitted curve in either direction with a large enough effect, not every such curve was filed as active;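 also: ME-180 cervical cancer cells given 40 pM IL-6 alongside compound; SIE-controlled beta-lactamase reporter measured as 460/530 nm FRET emission ratio; % is scaled to controls: 0 for no effect and ±100 for the full control effect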). As to conditions: ME-180 SIE beta-lactamase reporter, IL-6 stimulated, 5 h; at 7.69 µM (top of the series) unless noted. The method, boiled down: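 ME-180 SIE-bla cells; overnight plating; cpd + IL-6 40 pM, 5 h, 37 C; LiveBLAzer 2.5 h RT; 460/530 nm emission ratio. Normalized to 300 pM IL-6 and 125 nM JAK inhibitor controls.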
The target in assay [4] is Glucocorticoid receptor (Homo sapiens) (UniProt P04150). Description: GR-GFP Redistribution (AID 450;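 active = compounds whose dose series gives a full or clear partial fitted curve of increased nuclear translocation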; also: potency is read from the fitted curve at half-maximal effect). As to conditions: U2OS GR-GFP nuclear translocation, laser cytometry, 2 h.
Assay [5] has the same target. The experiment in a line: GR-EFC Redistribution (AID 451; calls by dose curve; also: potency is read from the fitted curve at half-maximal effect). As to conditions: CHO-K1 GR-EFC translocation, beta-gal luminescence, 2 h. The essentials: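 CHO-K1 cells stably expressing nuclear-localized β-gal enzyme acceptor and GR fused C-terminally to the enzyme donor fragment; ligand-driven nuclear translocation restores β-gal by complementation. Compounds titrated up to 46 uM final, 2 h at 37 °C; luminescence read.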

Assay [6] deals with Mitogen-activated protein kinase 10 (Mus musculus) (UniProt Q61831). The experiment in a line: JNK3 AlphaScreen Assay (AID 530; active = well fitted curve in either direction with a large enough effect, not every such curve was filed as active;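 also: kinase came from lysate of stimulated human HepG2 cells; signal reports phosphorylation of biotinylated GST-cJun 1-79 at Ser73 with 10 µM ATP; % is scaled to controls: 0 for no effect and ±100 for the full control effect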). The method, boiled down: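 Inhibitors reduce antibody binding to phosphorylated biotin-cJun, lowering AlphaScreen luminescence. Lysates from HepG2 cells pre-activated by IL-1beta plus TNF-alpha supplied JNK3; compounds were titrated.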
(Alpha assays give light when donor and acceptor beads are brought close together.)

For assay [7], the target named is 3',5'-cyclic-AMP phosphodiesterase 4B (Homo sapiens) (UniProt Q07343). The experiment in a line: qHTS Assay for Inhibitors of PDE-IV (AID 607; active = well fitted activation curve with a large enough effect in the main read-out, with a control signal flat, not every such curve was filed as active; also: % of control where 0% means no effect). The method, boiled down: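 ACTOne HEK293 cells carry a modified cAMP-gated CNG channel and express endogenous PDE4; plated 1000 cells/well, compounds up to 22.9 uM final. Membrane-potential dye fluorescence (ex 535/em 590) was read; parental cells received 10 uM forskolin + 100 uM RO 20-1724.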
For orientation: qHTS replaces the single test concentration by a dilution series.

Assay [8] in a line: qHTS Assay for Lipid Storage Modulators (AID 1519; calls by dose curve). As to conditions: Drosophila S3 cells, BODIPY lipid droplet/cell ratio, laser cytometry, cells loaded with oleic acid; for activity change, negative = inhibition: at 57.5 µM (top of the series). The method, boiled down:
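Cells seeded at 5,000 per well were treated with compounds over a concentration series and loaded with oleic acid (400 uM, as added). Lipid droplet fluorescence (488 nm excitation, 500-530 nm channel) was read by laser-scanning cytometry and normalized to 20 uM Triacsin C.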

For assay [9], the target named is Dual specificity protein kinase CLK4 (Homo sapiens) (UniProt Q9HAZ1). Description: qHTS Assay for Inhibitors of CDC-like Kinase 4 (Kinase-Glo Assay) (AID 1770). Also: nearly all actives have a fitted effect of over 65% in size. Also: potency is read from the fitted curve at half-maximal effect. The method, boiled down:
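Luminescent ATP-depletion read-out (Kinase-Glo) after 4.5 h room-temperature reaction of Clk4 (25 nM final) with RS peptide (100 uM) and ATP (1 uM), pH 7.5 Tris buffer with MgCl2 and DTT.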

Assay [10] shares this target. Description: qHTS Assay for Inhibitors of CDC-like Kinase 4 (ADP-FP Assay) (AID 1795).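 Also: recombinant human CLK4 phosphorylating RS repeat peptide at 1 µM ATP; % is scaled to controls: 0 for no effect and ±100 for the full control effect; nearly all actives have a fitted effect of over 60% in size.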 The essentials: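 Kinase activity was measured as ADP production using Transcreener orange tracer (4 nM) and ADP antibody (1 ug/mL) fluorescence polarization, with ADP calculated from a calibration curve. The 1 h reaction contained 6.25 nM Clk4, 1 uM ATP and 100 uM RS peptide at pH 7.5 with Mg2+.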

Assay [11] deals with Ubiquitin carboxyl-terminal hydrolase 1 (Homo sapiens) (UniProt O94782). Description: Inhibitors of USP1/UAF1: Pilot qHTS (AID 504865).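 Also: rhodamine fluorescence freed from ubiquitin-rhodamine substrate followed over time; top concentration of the series differs between compounds; % is scaled to controls: 0 for no effect and ±100 for the full control effect; nearly all actives have a fitted effect of over 35% in size.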 The essentials:
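Deubiquitinase activity followed as kinetic rhodamine fluorescence release from 150 nM Ub-Rho. 1 nM USP1/UAF1 with compound, after 15 min room-temperature preincubation, in HEPES pH 7.8 buffer containing TCEP, EDTA, BSA and Tween-20.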

Assay [12] can be described thus: Counterscreen qHTS for small molecule stabilizers of the endoplasmic reticulum resident proteome: GLuc-NoTag assay (AID 1508627).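 Also: SH-SY5Y cells given compound then 100 nM thapsigargin to empty ER calcium; 0% = thapsigargin alone and -100% = DMSO vehicle control.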 The method, boiled down:
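SH-SY5Y cells stably expressing constitutively secreted GLuc (no SERCaMP tag) were pre-incubated 5 h, treated with compound for 19 h, then 100 nM thapsigargin for 4 h at 37C; medium GLuc read by coelenterazine luminescence.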
(The purpose of a counterscreen is to sort out artefacts and off-target activity.)

A short description of assay [13]: Cell Viability qHTS for small molecule stabilizers of the endoplasmic reticulum resident proteome (AID 1508629). Particulars: cell viability counter-screen, 100 nM thapsigargin for final 4 h.
For assay [14], the target named is Lysosomal acid glucosylceramidase (Homo sapiens) (UniProt P04062). The experiment in a line: Glucocerebrosidase-p2 (AID 348; in the data active = potency below about 10 µM; also: potency is read from the fitted curve at half-maximal effect). Particulars: purified GBA, blue fluorogenic substrate, 40 min. The method, boiled down:
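Compounds titrated from 0.6 nM upwards against 0.2 nM enzyme in pH 5.9 citric acid/KH2PO4, taurocholate, tween-20; blue fluorogenic substrate 80 uM, 40 min room temperature, stopped and read Ex 365/Em 440 for AC50.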

Assay [15] in a line: qHTS Assay for Identification of Small Molecule Agonists for Hypoxia Response Element Signaling Pathway (AID 914; active = well fitted activation curve with a large enough effect in the signal ratio, with a control signal flat, not every such curve was filed as active; the % refers to the signal ratio; also: potency is read from the fitted curve at half-maximal effect). Particulars: ME-180 (cervical carcinoma) HRE-bla reporter, beta-lactamase ratio, CoCl2, 17 h; activation: stronger effect = higher value. The method, boiled down:
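Reporter activity (beta-lactamase, CCF4 460nm/530nm ratio) in HRE-bla ME-180 cells is recorded after 17 h compound exposure with EC50 CoCl2 at 37 degrees Celsius. AC50 values come from titration data.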

Assay [16] in a line: Confirmatory qHTS for small molecule stabilizers of the endoplasmic reticulum resident proteome: Secreted ER Calcium Modulated Protein (SERCaMP) assay (AID 1508628). Also: potency is read from the fitted curve at half-maximal effect; nearly all actives have a fitted effect of over 40% in size. The essentials:
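SH-SY5Y cells stably expressing GLuc-SERCaMP, treated 16 h with compound (primary 1.53, 7.67, 38.3 uM; confirmation 11 concentrations, up to 76.6 uM), then 100 nM thapsigargin for 4 h. Secreted Gaussia luciferase in medium read by coelenterazine luminescence.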

The target in assay [17] is Cytochrome P450 1A2 (Homo sapiens) (UniProt P05177). The experiment in a line: p450-cyp1a2 (AID 410; calls by dose curve; also: potency is read from the fitted curve at half-maximal effect). The essentials:
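Luminescent readout of luciferin formed from Luciferin-ME by human CYP1A2; data normalized against complete inhibition by 57 uM furafylline. Enzyme 20nM, substrate 100uM at Km, 100mM KPO4 buffer, 60 min reaction at room temperature.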

For assay [18], the target named is Cytochrome P450 3A4 (Homo sapiens) (UniProt P08684). The experiment in a line: qHTS Assay for Activators of Cytochrome P450 3A4 (AID 885). Also: nearly all actives have a fitted effect of over 65% in size. The method, boiled down: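 20nM CYP3A4 + 25uM Luciferin-PPXE (=KM), 200mM KPO4; cpd 10 min RT; NADPH regen, 60 min RT; stop w/ detection buffer, 20 min; luminescence. Normalized to 57 uM ketoconazole.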
The target in assay [19] is Dual specificity protein kinase CLK4 (Homo sapiens) (UniProt Q9HAZ1). Description: qHTS Assay for Inhibitors of CDC-like Kinase 4 (ADP-Glo Assay) (AID 1771). Also: nearly all actives have a fitted effect of over 70% in size. Also: potency is read from the fitted curve at half-maximal effect. The essentials: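 Luminescence from ADP-Glo reports ADP produced by 25 nM Clk4 acting on 100 uM RS repeat peptide with 1 uM ATP over 1 hr at room temperature; residual ATP is depleted before ADP is converted to ATP for detection.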

Assay [20] has as its target Cytochrome P450 3A4 (Homo sapiens) (UniProt P08684). Description: qHTS Assay for Inhibitors and Substrates of Cytochrome P450 3A4 (AID 884). Also: potency is read from the fitted curve at half-maximal effect; nearly all actives have a fitted effect of over 50% in size. The essentials:
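20 nM human CYP3A4 with 25 uM Luciferin-PPXE (at KM) in 200 mM KPO4, preincubated 10 min with compound; NADPH regeneration started a 60 min RT reaction. Luciferin detected by luminescence, normalized to 57 uM ketoconazole as full inhibition.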

The target in assay [21] is Cytochrome P450 2C19 (Homo sapiens) (UniProt P33261). The experiment in a line: qHTS Assay for Inhibitors and Substrates of Cytochrome P450 2C19 (AID 899). Also: potency is read from the fitted curve at half-maximal effect; nearly all actives have a fitted effect of over 60% in size. The method, boiled down:
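In 50mM KPO4, the reaction held 5nM enzyme and KM-level (10uM) Luciferin-H EGE; it ran 60 min at 37C after NADPH regeneration and a 10 min compound preincubation. Luminescence values were scaled to 57uM ketoconazole as complete inhibition.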

Where [22] appears, read: measured here: cell count channel max response.
[23] abbreviates: measured here: lipid channel max response.

Records with an inconclusive call do not appear. Activity calls are given as the source filed them. Unless noted, calls follow the shape of the dose curve; as a rule, active = well fitted curve in the direction sought with a large enough effect; inconclusive = small, poorly fitted or top-dose-only effect, or another doubt; inactive = no such curve, though single readings can be large; an effect the other way counts as inactive or inconclusive. Bounds are passed on as bounds.

Chain of Glucocorticoid receptor (Homo sapiens) (P04150 whole entry, looked up, the tested form may be a part): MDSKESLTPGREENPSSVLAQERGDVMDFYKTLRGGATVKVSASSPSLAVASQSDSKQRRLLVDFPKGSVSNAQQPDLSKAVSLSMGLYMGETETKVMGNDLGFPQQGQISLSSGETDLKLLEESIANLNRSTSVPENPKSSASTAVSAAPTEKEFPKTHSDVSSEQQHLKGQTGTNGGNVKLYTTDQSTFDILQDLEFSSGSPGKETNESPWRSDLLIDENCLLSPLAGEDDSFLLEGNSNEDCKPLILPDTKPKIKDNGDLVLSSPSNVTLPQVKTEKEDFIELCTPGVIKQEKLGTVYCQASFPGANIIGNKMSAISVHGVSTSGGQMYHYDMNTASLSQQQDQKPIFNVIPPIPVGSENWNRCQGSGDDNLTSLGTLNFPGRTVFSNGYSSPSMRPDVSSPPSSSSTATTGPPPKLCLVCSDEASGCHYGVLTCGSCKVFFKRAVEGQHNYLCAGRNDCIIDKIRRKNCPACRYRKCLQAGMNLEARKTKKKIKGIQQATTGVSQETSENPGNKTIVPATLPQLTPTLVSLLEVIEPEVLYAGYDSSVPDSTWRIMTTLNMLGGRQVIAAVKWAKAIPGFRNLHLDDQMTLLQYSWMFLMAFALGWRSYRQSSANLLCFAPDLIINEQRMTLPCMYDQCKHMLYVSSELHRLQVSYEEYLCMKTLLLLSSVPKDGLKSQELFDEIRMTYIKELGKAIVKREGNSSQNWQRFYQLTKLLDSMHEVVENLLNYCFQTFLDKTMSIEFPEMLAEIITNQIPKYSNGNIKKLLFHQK
Chain of Cytochrome P450 3A4 (Homo sapiens) (P08684 whole entry, looked up): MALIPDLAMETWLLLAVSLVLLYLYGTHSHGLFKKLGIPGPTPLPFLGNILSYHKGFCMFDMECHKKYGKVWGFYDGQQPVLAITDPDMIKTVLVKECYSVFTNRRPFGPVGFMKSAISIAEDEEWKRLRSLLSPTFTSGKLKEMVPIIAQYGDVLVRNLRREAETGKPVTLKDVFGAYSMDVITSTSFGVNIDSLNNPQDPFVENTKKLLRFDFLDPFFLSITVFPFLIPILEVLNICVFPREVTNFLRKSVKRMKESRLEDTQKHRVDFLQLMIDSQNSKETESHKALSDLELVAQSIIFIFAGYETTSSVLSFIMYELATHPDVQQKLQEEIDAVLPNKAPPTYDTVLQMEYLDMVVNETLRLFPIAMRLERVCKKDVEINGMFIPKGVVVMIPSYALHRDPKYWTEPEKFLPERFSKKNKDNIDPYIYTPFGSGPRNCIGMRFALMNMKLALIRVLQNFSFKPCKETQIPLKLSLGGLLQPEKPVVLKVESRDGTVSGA
Chain of Dual specificity protein kinase CLK4 (Homo sapiens) (Q9HAZ1 whole entry, looked up): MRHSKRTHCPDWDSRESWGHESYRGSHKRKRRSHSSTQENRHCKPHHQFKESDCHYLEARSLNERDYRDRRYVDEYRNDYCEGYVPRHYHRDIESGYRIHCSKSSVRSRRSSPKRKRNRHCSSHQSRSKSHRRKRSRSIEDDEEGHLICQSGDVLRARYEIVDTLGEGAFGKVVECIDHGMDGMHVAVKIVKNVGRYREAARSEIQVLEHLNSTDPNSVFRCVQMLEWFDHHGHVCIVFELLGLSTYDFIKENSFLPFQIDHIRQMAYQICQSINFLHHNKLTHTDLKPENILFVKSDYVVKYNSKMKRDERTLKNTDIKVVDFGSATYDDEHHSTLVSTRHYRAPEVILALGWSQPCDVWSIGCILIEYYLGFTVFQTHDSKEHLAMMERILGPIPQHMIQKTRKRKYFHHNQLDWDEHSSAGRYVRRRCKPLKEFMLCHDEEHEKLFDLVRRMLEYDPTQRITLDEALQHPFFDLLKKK
Chain of 3',5'-cyclic-AMP phosphodiesterase 4B (Homo sapiens) (Q07343 whole entry, looked up): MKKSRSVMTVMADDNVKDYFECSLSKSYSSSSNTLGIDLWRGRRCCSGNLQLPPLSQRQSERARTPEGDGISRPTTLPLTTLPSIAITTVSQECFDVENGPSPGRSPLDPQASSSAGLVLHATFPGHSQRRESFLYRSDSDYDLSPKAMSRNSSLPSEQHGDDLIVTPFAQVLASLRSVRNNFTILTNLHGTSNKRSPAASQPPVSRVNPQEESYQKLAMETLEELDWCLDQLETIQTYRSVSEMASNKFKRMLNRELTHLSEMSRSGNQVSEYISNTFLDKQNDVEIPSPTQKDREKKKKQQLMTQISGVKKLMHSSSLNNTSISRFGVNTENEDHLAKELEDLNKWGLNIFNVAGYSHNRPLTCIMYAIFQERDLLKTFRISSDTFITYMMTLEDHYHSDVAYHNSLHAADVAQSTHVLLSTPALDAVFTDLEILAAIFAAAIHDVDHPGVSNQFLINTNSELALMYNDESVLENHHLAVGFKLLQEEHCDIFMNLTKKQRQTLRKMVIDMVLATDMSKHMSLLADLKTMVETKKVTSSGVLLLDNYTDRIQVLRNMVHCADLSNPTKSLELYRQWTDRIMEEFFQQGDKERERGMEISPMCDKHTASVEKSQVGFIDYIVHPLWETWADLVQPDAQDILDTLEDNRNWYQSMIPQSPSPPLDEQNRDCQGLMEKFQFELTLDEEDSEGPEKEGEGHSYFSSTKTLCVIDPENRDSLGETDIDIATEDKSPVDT
Chain of Lysosomal acid glucosylceramidase (Homo sapiens) (P04062 whole entry, looked up): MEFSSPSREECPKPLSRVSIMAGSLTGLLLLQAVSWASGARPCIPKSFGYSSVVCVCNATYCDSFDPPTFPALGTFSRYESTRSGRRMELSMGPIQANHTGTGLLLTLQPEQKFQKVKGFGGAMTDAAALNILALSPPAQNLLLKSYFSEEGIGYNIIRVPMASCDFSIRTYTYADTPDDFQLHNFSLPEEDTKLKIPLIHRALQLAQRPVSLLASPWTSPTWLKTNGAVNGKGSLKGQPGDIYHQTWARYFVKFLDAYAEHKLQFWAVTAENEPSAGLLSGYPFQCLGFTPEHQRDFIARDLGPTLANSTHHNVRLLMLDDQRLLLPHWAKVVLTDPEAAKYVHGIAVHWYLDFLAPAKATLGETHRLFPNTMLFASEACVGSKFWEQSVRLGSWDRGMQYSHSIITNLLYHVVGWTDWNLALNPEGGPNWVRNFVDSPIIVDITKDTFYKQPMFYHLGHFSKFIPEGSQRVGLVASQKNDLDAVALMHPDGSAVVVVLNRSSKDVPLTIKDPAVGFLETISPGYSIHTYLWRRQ
Chain of Cytochrome P450 1A2 (Homo sapiens) (P05177 whole entry, looked up): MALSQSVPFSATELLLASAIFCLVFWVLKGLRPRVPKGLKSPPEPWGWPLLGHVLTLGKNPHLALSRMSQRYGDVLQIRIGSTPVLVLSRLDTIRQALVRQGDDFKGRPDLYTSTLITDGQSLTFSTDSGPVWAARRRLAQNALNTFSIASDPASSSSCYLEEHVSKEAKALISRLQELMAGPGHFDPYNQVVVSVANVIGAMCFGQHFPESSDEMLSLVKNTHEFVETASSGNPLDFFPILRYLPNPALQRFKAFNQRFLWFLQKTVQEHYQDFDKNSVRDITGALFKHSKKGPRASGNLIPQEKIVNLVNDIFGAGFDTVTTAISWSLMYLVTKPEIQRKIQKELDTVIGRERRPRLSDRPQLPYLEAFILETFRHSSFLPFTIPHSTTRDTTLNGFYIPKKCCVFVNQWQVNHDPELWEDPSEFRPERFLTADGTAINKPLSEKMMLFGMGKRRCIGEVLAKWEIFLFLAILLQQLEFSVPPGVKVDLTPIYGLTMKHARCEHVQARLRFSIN
Chain of Ubiquitin carboxyl-terminal hydrolase 1 (Homo sapiens) (O94782 whole entry, looked up): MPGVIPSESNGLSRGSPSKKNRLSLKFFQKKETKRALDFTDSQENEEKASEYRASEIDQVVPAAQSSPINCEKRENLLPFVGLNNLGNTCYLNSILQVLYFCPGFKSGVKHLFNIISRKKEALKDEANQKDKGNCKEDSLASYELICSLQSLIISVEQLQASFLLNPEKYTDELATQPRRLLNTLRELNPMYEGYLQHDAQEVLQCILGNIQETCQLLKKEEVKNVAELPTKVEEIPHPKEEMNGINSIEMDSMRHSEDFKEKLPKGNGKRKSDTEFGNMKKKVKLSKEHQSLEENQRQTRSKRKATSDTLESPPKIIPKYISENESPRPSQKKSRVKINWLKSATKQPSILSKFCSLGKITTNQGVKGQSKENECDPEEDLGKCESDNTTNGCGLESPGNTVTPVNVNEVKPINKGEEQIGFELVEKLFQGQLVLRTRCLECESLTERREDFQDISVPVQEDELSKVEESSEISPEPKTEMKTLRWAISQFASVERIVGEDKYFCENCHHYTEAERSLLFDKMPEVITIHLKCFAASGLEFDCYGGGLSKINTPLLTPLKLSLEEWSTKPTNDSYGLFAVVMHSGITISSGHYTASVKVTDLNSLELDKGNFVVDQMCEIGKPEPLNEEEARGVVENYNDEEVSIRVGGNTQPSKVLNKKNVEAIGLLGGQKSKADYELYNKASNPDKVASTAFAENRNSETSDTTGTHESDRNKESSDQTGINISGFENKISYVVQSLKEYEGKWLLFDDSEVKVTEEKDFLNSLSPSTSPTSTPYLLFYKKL
Chain of Cytochrome P450 2C19 (Homo sapiens) (P33261 whole entry, looked up): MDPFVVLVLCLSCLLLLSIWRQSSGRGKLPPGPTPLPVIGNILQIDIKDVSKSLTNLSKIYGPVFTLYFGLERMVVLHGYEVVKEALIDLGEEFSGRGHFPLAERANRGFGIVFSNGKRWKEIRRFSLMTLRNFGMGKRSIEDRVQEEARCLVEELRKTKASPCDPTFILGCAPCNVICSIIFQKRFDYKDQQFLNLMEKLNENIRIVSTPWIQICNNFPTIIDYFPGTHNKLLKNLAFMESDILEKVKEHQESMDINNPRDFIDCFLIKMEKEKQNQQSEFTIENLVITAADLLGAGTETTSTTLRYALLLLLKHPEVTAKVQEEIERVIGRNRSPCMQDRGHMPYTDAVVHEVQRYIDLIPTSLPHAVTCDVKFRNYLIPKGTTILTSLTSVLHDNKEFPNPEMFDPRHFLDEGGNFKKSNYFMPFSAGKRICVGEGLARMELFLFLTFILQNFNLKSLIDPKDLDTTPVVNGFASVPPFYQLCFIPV

As to `Cn1c(=O)c(CCc2ccccc2)nc2cnc(OCc3ccccc3)nc21`, the activity change, negative = inhibition was -26% (inactive) in [1], -3.3% (inactive) in [2] and 2.86% (inactive) in assay [8]. The activity, negative = inhibition in assay [3] was -13% (inactive). Further, the Potency in [4] was > 9.22 µM (inactive); in assay [5] it was > 46 µM (inactive). Moreover, in [6], the molecule was called inactive. For the same molecule, the Potency result in [7], in [9], in [10], in assay [11] and in assay [12] was “inactive” in each case. In addition, the values for the max response in assay [8] (setting [22]), in assay [8] (setting [23]) and in assay [13] were 13.9%, 15.4% and -14.7% (inactive), respectively.

Turning to `CN1CCN(c2ncc3nc(-c4ccccc4)c(=O)n(-c4ccccc4)c3n2)CC1`, the Potency in assay [14] was > 11.4 µM (inactive); in assay [4], > 9.22 µM (inactive); in assay [5], > 46 µM (inactive); in assay [15], 3.16 µM (active); in assay [16], 25.1 µM (active). Also, the molecule was classed as inactive in [6]. The Potency entry in [7] and in assay [12] was “inactive” in each case.

For `COCCn1c(=O)c(-c2cn(C)c3ccccc23)nc2cnc(N3CCNCC3)nc21`, the Potency in [14] was > 11.4 µM (inactive); in [17] it was 12.6 µM (active); in [4] it was > 9.22 µM (inactive); in [5], > 46 µM (inactive); in assay [15], 3.16 µM (active). The activity change, negative = inhibition in [1] is 16% (inactive); in [2], 18.5% (inactive). Besides, the result in assay [6] was inactive. Also, the Potency result in assay [7], in assay [18], in [9], in assay [19], in assay [10] and in [11] was “inactive” each time. Further, the Potency entry in assay [12] was “inactive”. The max response in assay [13] was -7.1% (inactive).

As for `O=C(c1ccco1)N1CCC[C@@]2(CCN(c3ccncc3)C2)C1`, the Potency was > 11.4 µM (inactive) in assay [14]; 12.6 µM (active) in assay [17]; > 46 µM (inactive) in assay [5]; 1.26 µM (active) in assay [20]; 28.2 µM (active) in [16]. For the same molecule, the activity change, negative = inhibition in assay [1] was 0.424% (inactive). The activity, negative = inhibition in assay [3] is 1.83% (inactive). In addition, the result in [6] was inactive. Also, the Potency entry in [7], in [18] and in assay [12] was “inactive” in each case.

For `COc1ccc(-n2c(=O)c(-c3ccccc3)nc3cnc(N4CCNCC4)nc32)cc1`, the Potency is > 11.4 µM (inactive) in [14]; 15.8 µM (active) in assay [17]; > 9.22 µM (inactive) in [4]; > 46 µM (inactive) in assay [5]; 3.16 µM (active) in assay [15]. Besides, the molecule was called inactive in assay [6]. For the same molecule, the Potency result in assay [7], in assay [9], in assay [19], in assay [10], in [11] and in assay [12] was “inactive” each time. Besides, the max response in assay [13] is 0.755% (inactive).

In the case of `CN1CCN(c2ncnc3ccc(-c4ccccc4Cl)cc23)CC1`, the Potency in [14] is > 11.4 µM (inactive); in [17], 1.58 µM (active); in assay [4] it was > 46 µM (inactive); in assay [5] it was > 46 µM (inactive); in [20], 5.01 µM (active); in [21], 3.98 µM (active). Besides, the Potency was 25.1 µM (active) in assay [9] and 28.2 µM (active) in assay [19]. Also, the activity change, negative = inhibition in [2] was -23.1% (inactive); in assay [8], -1.72% (inactive). Moreover, in [6], the molecule was classed as inactive. Further, the Potency result in assay [18] and in assay [12] was “inactive” in each case. For the same molecule, the max response in assay [8] (setting [22]) was 10.9%; in [8] (setting [23]), -1.45%.

The values are drawn from PubChem BioAssay (NCATS).
